Results: PubChem BioAssay (NCI)
Compounds without any hit were thinned out: in the full panel of roughly 83,000, 20% have a hit.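 Cell lines were cultured in 96-well plates, exposed to a single compound concentration, and assessed for percent growth 48 hours later.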 Active and inactive are the calls of the source. How the source made its calls: active means growth percent below 10; inactive means the rest.

Columns and labels:
Test in all cases: NCI-60 one-dose screen, 48 h (100 = growth as untreated, 0 = no growth, -100 = all killed)
Settings in all cases: 10 µM
NCI-H23 lung = tested on: NCI-H23 lung
NCI-H226 lung = tested on: NCI-H226 lung
NCI-H322M lung = tested on: NCI-H322M lung
HOP-62 NSCLC = tested on: HOP-62 NSCLC
NCI-H460 lung = tested on: NCI-H460 lung
HOP-92 NSCLC = tested on: HOP-92 NSCLC
NCI-H522 lung = tested on: NCI-H522 lung
A549/ATCC NSCLC = tested on: A549/ATCC NSCLC
786-0 renal = tested on: 786-0 renal
COLO 205 colon = tested on: COLO 205 colon
DU-145 prostate = tested on: DU-145 prostate
K-562 leukemia = tested on: K-562 leukemia
MDA-MB-231 breast = tested on: MDA-MB-231 breast
RXF 393 renal = tested on: RXF 393 renal
SF-268 CNS = tested on: SF-268 CNS
SF-295 CNS = tested on: SF-295 CNS
SF-539 CNS = tested on: SF-539 CNS
UACC-257 melanoma = tested on: UACC-257 melanoma
M14 melanoma = tested on: M14 melanoma

Measured: growth

C/C(=N\NC(N)=S)C(C)(C)O
inactive: NCI-H23 lung 93.6% | NCI-H226 lung 89.2% | NCI-H322M lung 104% | HOP-62 NSCLC 104% | NCI-H460 lung 104% | HOP-92 NSCLC 88.1% | NCI-H522 lung 109% | A549/ATCC NSCLC 83.4% | 786-0 renal 96.3% | COLO 205 colon 119% | DU-145 prostate 93.2% | K-562 leukemia 37.1% | MDA-MB-231 breast 77.8% | RXF 393 renal 96.2% | SF-268 CNS 95.9% | SF-295 CNS 79.5% | SF-539 CNS 102% | UACC-257 melanoma 32.6% | M14 melanoma 92%

CCOc1nc(-c2ccccc2)cc2c(O)c(C(=O)NCCCO)[nH]c(=O)c12
inactive: NCI-H23 lung 103% | NCI-H226 lung 94.7% | NCI-H322M lung 106% | HOP-62 NSCLC 91.1% | NCI-H460 lung 110% | HOP-92 NSCLC 66% | NCI-H522 lung 77.4% | A549/ATCC NSCLC 106% | 786-0 renal 106% | COLO 205 colon 118% | DU-145 prostate 100% | K-562 leukemia 111% | MDA-MB-231 breast 102% | RXF 393 renal 63.2% | SF-268 CNS 103% | SF-295 CNS 77.5% | SF-539 CNS 93.9% | UACC-257 melanoma 122% | M14 melanoma 94.4%

O=C(c1ccccc1)C(Sc1ccccc1)c1ccccc1 (configuration not stated)
inactive: NCI-H23 lung 76.4% | NCI-H226 lung 94% | NCI-H322M lung 108% | HOP-62 NSCLC 93% | NCI-H460 lung 67.8% | HOP-92 NSCLC 67.2% | NCI-H522 lung 62.4% | A549/ATCC NSCLC 92% | 786-0 renal 104% | COLO 205 colon 108% | DU-145 prostate 29.7% | K-562 leukemia 84.5% | MDA-MB-231 breast 89.2% | RXF 393 renal 80.7% | SF-268 CNS 92.6% | SF-295 CNS 113% | SF-539 CNS 99.5% | UACC-257 melanoma 98.8% | M14 melanoma 94.5%

CC1(C)CC(OCCCC[P+](c2ccccc2)(c2ccccc2)c2ccccc2)CC(C)(C)N1O
inactive: NCI-H226 lung 12.7% | HOP-62 NSCLC 13.3% | SF-539 CNS 12%
active: NCI-H23 lung 4.57% | NCI-H322M lung 9.8% | NCI-H460 lung 2.69% | HOP-92 NSCLC -41.4% | NCI-H522 lung -14.3% | A549/ATCC NSCLC 6.09% | 786-0 renal -12.4% | COLO 205 colon -55.3% | DU-145 prostate 5.39% | K-562 leukemia -53.4% | MDA-MB-231 breast -25.7% | RXF 393 renal -38.1% | SF-268 CNS 3.46% | SF-295 CNS -56% | UACC-257 melanoma -40.6% | M14 melanoma 8.8%

Nc1c(C(=O)Nc2ccccc2F)sc2nc3c(cc12)C(=O)CCC3
active: NCI-H522 lung -15.2% | COLO 205 colon 5.76% | DU-145 prostate 8.4% | RXF 393 renal 9.63% | SF-295 CNS 3.17%
inactive: NCI-H23 lung 42.8% | NCI-H226 lung 75.1% | NCI-H322M lung 68.8% | HOP-62 NSCLC 42.7% | NCI-H460 lung 11.4% | HOP-92 NSCLC 53.6% | A549/ATCC NSCLC 22% | 786-0 renal 41.5% | K-562 leukemia 26.3% | MDA-MB-231 breast 48.9% | SF-268 CNS 54.9% | SF-539 CNS 10.5% | UACC-257 melanoma 66.9% | M14 melanoma 19.2%

C=CCNCCCN1C(=O)c2ccc3c4c(ccc(c24)C1=O)C(=O)N(CCCNCC=C)C3=O
active: NCI-H23 lung -55.6% | NCI-H226 lung -30.8% | NCI-H322M lung -48.3% | HOP-62 NSCLC -53% | NCI-H460 lung -56.7% | HOP-92 NSCLC -21.6% | NCI-H522 lung -77.3% | A549/ATCC NSCLC -73.6% | 786-0 renal -31% | COLO 205 colon -86.8% | DU-145 prostate -94.8% | K-562 leukemia 0.431% | MDA-MB-231 breast 1.35% | RXF 393 renal -94.1% | SF-268 CNS -22.1% | SF-295 CNS -76.9% | SF-539 CNS -88.7% | UACC-257 melanoma -84% | M14 melanoma -84.8%

C#CCNCCCN1C(=O)c2ccc3c4c(ccc(c24)C1=O)C(=O)N(CCCNCC#C)C3=O
active: NCI-H23 lung -45% | NCI-H226 lung -48.6% | NCI-H322M lung -94.4% | HOP-62 NSCLC -67.8% | NCI-H460 lung -78.5% | HOP-92 NSCLC -26.3% | NCI-H522 lung -78.4% | A549/ATCC NSCLC -72.3% | 786-0 renal -56.9% | COLO 205 colon -86.7% | DU-145 prostate -98.8% | K-562 leukemia -4.82% | MDA-MB-231 breast 0.356% | RXF 393 renal -91.4% | SF-268 CNS -26.4% | SF-295 CNS -82.9% | SF-539 CNS -97% | UACC-257 melanoma -87.8% | M14 melanoma -91%

COc1ccc(Cn2cc3c(c2-c2ccccc2)CC(C)(C)c2cnoc2-3)cc1
inactive: NCI-H23 lung 34.4% | NCI-H226 lung 52.4% | NCI-H322M lung 34.1% | HOP-62 NSCLC 34.2% | HOP-92 NSCLC 59.9% | NCI-H522 lung 43.3% | A549/ATCC NSCLC 49.6% | 786-0 renal 35.4% | DU-145 prostate 37.6% | K-562 leukemia 18% | MDA-MB-231 breast 57.6% | RXF 393 renal 20.3% | SF-268 CNS 40.9% | UACC-257 melanoma 58.3% | M14 melanoma 40.1%
active: NCI-H460 lung 9.42% | COLO 205 colon 2.39% | SF-295 CNS -10.7% | SF-539 CNS 6.34%
